From PubChem BioAssay
RE007 growth inh = qHTS Assay for Inhibitors of the HIV-1 protein Vpr; actives 0.21% (n = 360,000); Potency, µM (top dose mostly 92.2 µM), usual class: inhibitors; AID 651644, 2012; S. pombe RE007 Vpr strain, BacTiter-Glo ATP luminescence, 24 h; active means well fitted falling curve with a large enough effect; inconclusive means small, poorly fitted or top-dose-only effect; inactive means no such curve, though single readings can be large or run the other way; further: nearly all actives have a fitted effect of over 50% in size
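Fission yeast RE007 carrying one integrated HIV-1 vpr copy, seeded at OD 0.01 in PMG+AL medium with 23 nL pinned compound. Grown 24 h at 30 degrees; viability read by BacTiter-Glo luminescence after 5 min.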
HCMV antiviral = qHTS Assay for inhibitors of the human cytomegalovirus (HCMV) | HFF cells, HCMV-luciferase reporter, 72 h; stronger effect = lower value | activity change, negative = inhibition, % at 57.5 µM | actives 4.5% (n = 410,000); in the data active means activity change below about -60%; inconclusive means no clear call, values can overlap the other calls; inactive means above about -39%
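Human foreskin fibroblasts infected with luciferase-reporter HCMV at MOI 1 PFU/cell, compounds at two doses. Luciferase measured 72 h post infection; normalized to buffer-only basal and Salinomycin (10uM) controls.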
Giardia FBPA inh = qHTS Assay for Inhibitors of Fructose-1,6-bisphosphate Aldolase from Giardia Lamblia; purified Giardia FBPA; A8B2U2; actives 0.71% (n = 290,000); Potency, µM (series often up to 59.6 µM), most hits filed as inhibitors; further: nearly all actives have a fitted effect of over 55% in size
Target sequence (A8B2U2 whole entry, looked up): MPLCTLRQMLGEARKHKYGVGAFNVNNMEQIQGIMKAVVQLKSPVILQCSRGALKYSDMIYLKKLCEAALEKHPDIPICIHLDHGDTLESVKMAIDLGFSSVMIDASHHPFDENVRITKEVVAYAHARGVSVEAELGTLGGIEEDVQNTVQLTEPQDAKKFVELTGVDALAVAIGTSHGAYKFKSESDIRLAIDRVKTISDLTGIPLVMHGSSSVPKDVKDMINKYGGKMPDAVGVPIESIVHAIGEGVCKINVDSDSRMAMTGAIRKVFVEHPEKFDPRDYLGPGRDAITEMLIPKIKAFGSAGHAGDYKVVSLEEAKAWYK
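Giardia FBPA (40 nM reagent) was preincubated 10 min at RT with compound (up to 57.5 uM final), then substrate plus GAPDH/TPI/NAD/arsenate coupling system with diaphorase/resazurin was added; resorufin fluorescence (525/598 nm) was read after 20 min.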
FMDV antiviral = High Throughput Screening for Foot and Mouth Disease Virus Antivirals. FMDV antiviral cell-based qHTS. Potency, µM (titrated, usually from 57.9 µM), actives largely listed as inhibitors. actives 1.2% (n = 410,000). AID 1159524, 2015; calls by dose curve; tested in HEK293T cells; further: read-out not given here; nearly all actives have a fitted effect of over 45% in size
TbPYK inhibitor = qHTS of Trypanosoma Brucei Inhibitors; AID 624173, 2012; actives 0.12% (n = 410,000); TbPYK enzyme, Kinase-Glo Plus ATP luminescence, 45 min; pyruvate kinase (Trypanosoma brucei), Q57TT1; Potency, µM (top dose mostly 76.8 µM), usual class: inhibitors; further: nearly all actives have a fitted effect of over 50% in size
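TbPYK + substrate in 50 mM TEA pH 7.2, 100 mM KCl, 10 mM MgCl2, 0.05% BSA, 0.01% Tween-20; cpd pinned; ADP 130 uM final; 45 min RT; Kinase-Glo Plus 10 min; luminescence endpoint.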
Sm TGR block = qHTS Assay for the Inhibitors of Schistosoma Mansoni Peroxiredoxins. Schistosoma mansoni thioredoxin glutathione reductase (TGR), Q962Y6. purified TGR, DTNB reduction, TNB absorbance 405 nm. Potency, µM (highest dose often 114 µM), actives largely listed as inhibitors. actives 3% (n = 360,000); further: nearly all actives have a fitted effect of over 60% in size
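TGR 20 nM + NADPH 100 uM (dispensed conc.), cpd preinc 15 min RT; start with NADPH (500 uM addition) then DTNB (15 mM addition). Kinetic TNB absorbance, 405 nm filter. Four-parameter Hill fit across titration.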
Numbers stand for hits; n = inactive; u = inconclusive; x = not tested or not shown; [ ] = remark or other dose. The list is not random: actives were taken first. Their share in the collection is about 7.7%. Unless noted, the call rests on the fitted dose curve; in most records, active means well fitted curve in the direction sought with a large enough effect; inconclusive means small, poorly fitted or top-dose-only effect, or another doubt; inactive means no such curve, though single readings can be large; an effect the other way counts as inactive or inconclusive.

SMILES | RE007 growth inh | HCMV antiviral | Giardia FBPA inh | FMDV antiviral | TbPYK inhibitor | Sm TGR block
O=C(NC1CCCC1)c1ccc(CS(=O)Cc2ccccc2Cl)o1 (stereo unspecified) | n | n | x | n | n | 32µM
O=C(Nc1cc(S(=O)(=O)N2CCOCC2)ccc1N1CCOCC1)c1cc2c(s1)CCC2 | n | u | n | n | n | n
O=C(Nc1cccnc1Cl)c1ccc(S(=O)(=O)N2CCCCCC2)cc1 | n | -82 | n | n | n | n
O=C(O)C1Nc2c(cccc2C(F)(F)F)C2C=CCC12 (stereo unspecified) | x | x | n | x | x | 1.4µM
Cc1ccc(CNS(=O)(=O)c2c(C(=O)N3CCC(C)CC3)c(C)n(C)c2C)cc1 | x | n | x | n | n | n
COc1ccc2[nH]cc(CCNC(=O)Nc3cc(C)cc(C)c3)c2c1 | x | n | x | n | n | n
COc1cccc(C=C2SC(=S)NC2=O)c1 | n | n | x | n | n | x
Cc1cc(C(=O)N/N=C2\CC(=O)CC(C)(C)C2)c(C)n1-c1ccc(F)cc1 | n | -64 | n | n | n | u
CCOC(=O)N1CCN(C(=O)Cc2ccc(Cl)cc2)CC1 | n | n | n | n | n | n
Cc1nc(N2CCN(C(=O)c3ccco3)CC2)c2c3c(sc2n1)CC(C)CC3 (stereo unspecified) | n | u | n | u | n | n
Cc1ccc(-c2onc(C)c2C)cc1S(=O)(=O)N1c2ccccc2CC1C (stereo unspecified) | x | n | x | u | n | n
COCC(=O)n1nc(NCc2ccc(OC)cc2)nc1NCc1ccc(OC)cc1 | n | n | n | n | u | n
COc1ccccc1OC(C)C(=O)Nc1c(C(=O)c2ccc(Cl)cc2)oc2ccccc12 (stereo unspecified) | x | n | x | n | n | n
Cc1oc(-c2ccc(Cl)cc2)nc1CS(=O)CC(=O)NC1CCCC1 (stereo unspecified) | n | n | x | n | n | 8.9µM
CC1=NN(c2ccccc2)C(=O)/C1=C\c1cc(C)n(-c2cccnc2)c1C | n | -73.3 | n | n | n | n
Cc1ccc2oc(=O)c3cc(C(=O)Nc4ccccc4C(N)=O)sc3c2c1 | x | n | x | n | n | n
COc1cccc(N2CCN(c3c4c(nc5ncnn35)CCC4)CC2)c1 | n | -86.1 | n | 14.1µM | n | n
O=C(CSc1cn(CCNC(=O)c2ccccc2F)c2ccccc12)Nc1ccc2c(c1)OCCO2 | x | n | x | n | n | n
Cc1ccc2ncccc2c1NS(=O)(=O)c1ccccc1 | n | n | n | n | n | n
COc1cc(COCC(O)CN2CCN(CCN3C(=O)c4cccc5cccc(c45)C3=O)CC2)cc(OC)c1OC (stereo unspecified) | n | -76 | n | u | n | n
Cc1ccc(NC(=S)Nc2ccc3cn[nH]c3c2)cc1 | n | n | n | n | n | n
COc1ccc(CNCc2c(O)c(Cl)cc3c(C)c(C)c(=O)oc23)c(OC)c1 | n | -70 | u | n | n | n
COc1cccc2c1NC(C(=O)O)C1CC=CC21 (stereo unspecified) | n | x | u | n | u | 7.1µM
COc1cc(OC)c(C2Nc3ccccc3-c3nnc(SCc4ccccc4)nc3O2)cc1OC (stereo unspecified) | x | n | x | n | n | n
CC(C)CC(NC(=O)/C(=C\c1ccco1)NC(=O)c1ccco1)C(=O)O (stereo unspecified) | n | n | n | n | n | 35.5µM
SMILES | RE007 growth inh | HCMV antiviral | Giardia FBPA inh | FMDV antiviral | TbPYK inhibitor | Sm TGR block
O=C(COC(=O)C1CC1)Nc1ncc(Cl)cc1Cl | n | n | x | n | n | n
COc1ccc(C(=O)O/N=C(/c2ccccc2)c2ccncc2)cc1 | n | n | n | n | n | n
O=C(NCCc1ccccc1)c1ccc(CSc2nc3cccnc3n2Cc2ccccc2)cc1 | x | n | x | n | n | n
NC(=S)NN=C1c2ccccc2-c2ccccc21 | n | -87 | u | u | n | n
Cc1cccc(CCN=c2c([N+](=O)[O-])nn(-c3ccccc3)n2O)c1 | n | n | n | n | n | n
Cc1cc(-c2ccccc2)nc2c(Br)c(=O)[nH]n12 | n | n | n | n | n | 45µM
NC(=O)c1ccc(N=Cc2c(O)n(Cc3ccco3)c(=O)[nH]c2=O)cc1 | n | n | n | n | n | 40µM
CCSC1(SCC)N=C(N)C2(C#N)C(c3ccccc3)NC(C)=C(C)C12C#N (stereo unspecified) | 56µM | n | n | n | n | n
CC(=O)O[C@@H]1[C@H]2[C@@H](C[C@@H](C)[C@@H]3C=CC(=O)[C@@]13C)OC(=O)[C@@H]2C | n | n | n | n | n | n
CCCCNc1c(-c2ccc(Sc3ccc(OC)cc3)cc2)nc2cc(C)ccn12 | n | n | x | u | n | x
Oc1cccc(-c2nc3ccccc3s2)c1 | u | n | n | n | u | n
CCOc1ccccc1NC(=O)C(=O)NCC(c1cccnc1)N1CCN(c2ccccc2)CC1 (stereo unspecified) | x | n | x | u | n | n
CCS(=O)(=O)c1nnnn1-c1ccccc1S(C)(=O)=O | n | -93 | n | 40µM | n | n
COc1ccc(S(=O)(=O)Nc2cccc(-c3ccc(N4CCCCCC4)nn3)c2)cc1F | x | n | x | n | n | n
Cc1ccc(SC[C@H](C)CN2CC[C@H](NC(=O)OCc3ccccc3)CCC2=O)cc1 | n | n | n | n | n | n
CCOc1ccc(C(C)=O)cc1COC(=O)C1=COCCO1 | n | n | n | n | n | 28µM
O=C(N/N=C\C=C\c1ccco1)C1COc2ccccc2O1 (stereo unspecified) | n | n | u | n | n | 3.2µM
Cc1ccc(NC(=O)Cc2ccccc2Cl)cc1S(=O)(=O)N(C)C | n | n | n | n | n | n
O=C(Cc1cccc2ccccc12)NCC(=O)N1CCN(CC(=O)Nc2ccc(F)cc2)CC1 | n | n | x | u | n | x
CCOC(=O)CSc1nc(N)c(C#N)c(-c2ccc(OCC)cc2)c1C#N | n | n | n | n | n | n
CN(Cc1ccc(Cl)s1)C(=O)CCl | n | n | n | 11.2µM | n | 2.82µM
Cc1nnc2ccc(N3CCC4(CC3)OCCO4)nn12 | n | -62.0 | n | n | n | n
Cc1c(Cl)cccc1N=c1c([N+](=O)[O-])nn(-c2ccccc2)n1O | n | n | n | n | n | n
CCN(CC)S(=O)(=O)c1ccc(S(=O)(=O)Nc2c(C)nn(C)c2C)cc1 | n | -73 | x | u | n | n
